The list is not random: actives were taken first. Their share in the collection is about 3.8%.
MPTP inh = inhibitors of mitochondrial permeability transition pore. isolated mouse mitochondria, Ca2+ swelling absorbance, 30 min. inhibition, % at 10 µM. actives 1.4% (n = 360,000). AID 602449;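 active = inhibition of 50% or more, scaled per plate between neutral and stimulator controls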;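 also: 0% = DMSO wells given calcium and 100% = 1 mM EGTA wells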
FAS-TE inh = inhibitors of human fatty acid synthase thioesterase domain | P49327 | recombinant FAS-TE, OMFH fluorogenic substrate, fluorescence endpoint | inhibition, % at 15 µM | actives 0.67% (n = 360,000) | AID 602261;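 active = compounds whose normalised, plate-corrected inhibition of enzyme fluorescence in the single-dose primary screen is 50% or more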;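 also: 0% = DMSO with enzyme and 100% = substrate without enzyme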
Target sequence (P49327 whole entry, looked up, the tested form may be a part): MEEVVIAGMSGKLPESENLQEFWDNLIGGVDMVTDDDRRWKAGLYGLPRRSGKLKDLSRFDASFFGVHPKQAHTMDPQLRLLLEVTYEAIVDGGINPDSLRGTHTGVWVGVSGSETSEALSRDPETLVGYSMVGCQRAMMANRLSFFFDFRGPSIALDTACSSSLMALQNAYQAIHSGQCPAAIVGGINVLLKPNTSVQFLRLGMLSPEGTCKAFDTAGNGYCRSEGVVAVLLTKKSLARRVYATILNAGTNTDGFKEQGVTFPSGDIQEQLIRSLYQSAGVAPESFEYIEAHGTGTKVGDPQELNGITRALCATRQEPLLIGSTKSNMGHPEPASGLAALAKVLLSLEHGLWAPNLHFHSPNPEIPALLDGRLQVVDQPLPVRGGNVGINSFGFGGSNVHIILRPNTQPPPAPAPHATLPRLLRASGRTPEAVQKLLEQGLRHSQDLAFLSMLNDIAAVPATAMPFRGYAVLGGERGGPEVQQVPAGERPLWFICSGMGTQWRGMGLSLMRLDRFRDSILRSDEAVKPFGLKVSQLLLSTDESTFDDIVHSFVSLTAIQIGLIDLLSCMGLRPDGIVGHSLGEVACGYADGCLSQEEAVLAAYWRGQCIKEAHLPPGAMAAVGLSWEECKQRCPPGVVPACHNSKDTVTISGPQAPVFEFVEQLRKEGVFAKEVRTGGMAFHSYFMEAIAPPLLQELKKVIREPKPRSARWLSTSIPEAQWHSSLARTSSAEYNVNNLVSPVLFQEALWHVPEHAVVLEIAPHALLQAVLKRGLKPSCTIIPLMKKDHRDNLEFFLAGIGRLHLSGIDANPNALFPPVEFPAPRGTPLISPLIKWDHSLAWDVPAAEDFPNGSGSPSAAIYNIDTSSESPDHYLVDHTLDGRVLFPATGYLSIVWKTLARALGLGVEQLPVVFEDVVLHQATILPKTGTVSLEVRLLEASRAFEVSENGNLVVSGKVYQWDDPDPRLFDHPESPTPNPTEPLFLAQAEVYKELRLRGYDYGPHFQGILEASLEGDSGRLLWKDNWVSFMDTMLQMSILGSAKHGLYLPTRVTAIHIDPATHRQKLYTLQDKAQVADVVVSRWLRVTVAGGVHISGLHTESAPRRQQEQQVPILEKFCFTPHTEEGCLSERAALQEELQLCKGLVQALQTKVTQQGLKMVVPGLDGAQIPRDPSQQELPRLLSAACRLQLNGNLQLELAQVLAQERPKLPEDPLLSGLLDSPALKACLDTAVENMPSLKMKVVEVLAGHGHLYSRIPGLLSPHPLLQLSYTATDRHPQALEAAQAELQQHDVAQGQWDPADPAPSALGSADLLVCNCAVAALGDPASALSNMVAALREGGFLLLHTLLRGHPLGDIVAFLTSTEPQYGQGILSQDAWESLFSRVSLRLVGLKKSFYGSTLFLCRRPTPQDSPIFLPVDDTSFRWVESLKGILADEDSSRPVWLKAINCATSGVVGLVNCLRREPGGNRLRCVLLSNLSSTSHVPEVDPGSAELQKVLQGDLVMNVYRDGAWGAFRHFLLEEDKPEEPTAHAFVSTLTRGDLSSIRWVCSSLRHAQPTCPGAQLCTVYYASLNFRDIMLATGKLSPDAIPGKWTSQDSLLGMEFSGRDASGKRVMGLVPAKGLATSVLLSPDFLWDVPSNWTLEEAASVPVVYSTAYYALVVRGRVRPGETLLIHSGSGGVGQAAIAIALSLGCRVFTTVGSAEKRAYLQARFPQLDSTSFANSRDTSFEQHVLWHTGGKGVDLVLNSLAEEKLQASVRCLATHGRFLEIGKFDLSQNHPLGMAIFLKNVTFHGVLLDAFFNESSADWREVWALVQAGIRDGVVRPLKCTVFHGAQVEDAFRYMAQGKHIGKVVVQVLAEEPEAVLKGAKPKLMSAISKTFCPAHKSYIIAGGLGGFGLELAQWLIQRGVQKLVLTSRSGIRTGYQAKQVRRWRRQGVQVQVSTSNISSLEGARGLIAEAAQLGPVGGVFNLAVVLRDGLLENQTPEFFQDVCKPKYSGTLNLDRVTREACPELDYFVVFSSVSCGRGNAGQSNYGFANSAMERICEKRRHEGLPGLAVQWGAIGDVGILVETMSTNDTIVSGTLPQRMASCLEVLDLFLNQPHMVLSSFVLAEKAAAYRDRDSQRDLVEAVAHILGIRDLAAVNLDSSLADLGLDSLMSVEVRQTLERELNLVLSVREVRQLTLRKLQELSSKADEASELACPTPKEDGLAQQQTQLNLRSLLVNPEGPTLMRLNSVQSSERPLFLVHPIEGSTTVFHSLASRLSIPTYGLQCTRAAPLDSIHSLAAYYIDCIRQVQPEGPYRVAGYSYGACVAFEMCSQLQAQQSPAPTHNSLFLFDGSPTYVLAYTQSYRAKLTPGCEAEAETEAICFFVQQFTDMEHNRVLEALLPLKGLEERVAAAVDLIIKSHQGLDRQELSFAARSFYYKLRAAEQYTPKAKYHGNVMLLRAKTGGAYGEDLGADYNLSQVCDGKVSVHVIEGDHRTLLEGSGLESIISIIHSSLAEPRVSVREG
Mot1-301 SUMO = inhibitors of SUMOylation pathway: yeast Mot1-301 growth rescue. S. cerevisiae Mot1-301 growth rescue, ATP luminescence, 38.5C; percent above DMSO median, 100 means doubled. growth rescue, % at 18.8 µM. actives 1% (n = 320,000);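 active = every valid replicate shows activation above 250% relative to neutral control wells; inactive = the rest, any valid replicate at or below 250%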;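 also: OY570 slx delta 5 strain wells were the positive control but not used for scaling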
aDG glyco up = increases alpha dystroglycan glycosylation | actives 0.22% (n = 360,000) | Pro5-aDG cells, alpha-DG glycosylation AlphaScreen (IIH6); 0% Pro5, 100% B10-LARGE cell signal | activation, % at 10 µM;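 active = activation of at least 8% versus controls, or a plate z-score of at least 8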;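 also: Pro5 are CHO cells carrying HIG-tagged alpha-DG that lacks glycosylation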
Cardio protect = myocardial damage modulation in H9c2 cells | H9c2 cardiomyocytes, H2O2 injury protection, ATPLite, 2 h | protection from H2O2 cell death, % at 20 µM | actives 0.63% (n = 360,000) | AID 588492;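 active = compounds giving at least 50% protection of heart cells from peroxide-induced death in the single-dose screen, raw or plate-pattern-corrected value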;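 also: 0% = DMSO wells with peroxide and 100% = DMSO wells without peroxide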
Yeast superoxide = caloric restriction mimetics inhibiting age-related superoxide in yeast; actives 0.18% (n = 330,000); AID 2690; S. cerevisiae aged cells, superoxide DHE fluorescence; active compounds read low; superoxide response (% of plate mean), % at 10 µM;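 active = superoxide response under a set limit, about three screen SD below normal, cut at about 65% in these data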;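 also: yeast aged for seven days with compound at 30 °C before DHE staining; 100% = average MFI of all compound-treated wells on the plate with controls excluded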
MPTP counter = mitochondrial membrane potential, counter-screen. shares compounds with MPTP inh. isolated mitochondria, Rhodamine 123 fluorescence. inhibition, % at 10 µM. actives 78% (n = 5,000). AID 624504; in the data active = inhibition above about 22%;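 also: 0% = DMSO vehicle and 100% = positive control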
The depositor's hits bear a star; · = not tested or not shown; + = active, no number.

SMILES | MPTP inh | FAS-TE inh | Mot1-301 SUMO | aDG glyco up | Cardio protect | Yeast superoxide | MPTP counter
Cc1c(C(=O)N/N=C/c2ccc(N(C)C)cc2)[nH]c2ccc(Cl)cc12 | 80* | 2 | 4 | 0 | 13 | 106 | 74*
Cc1nn(-c2cc(C(F)(F)F)ccc2Cl)c2nc(C(Cl)(Cl)Cl)[nH]c(=O)c12 | 78* | -3 | 182 | 0 | -7 | 116 | 82*
O=C(Nc1ccccc1)Nc1cc(OCC(F)(F)F)cc(OCC(F)(F)F)c1 | 77* | 52* | · | 0 | -11 | · | 63*
CCCN1CCN(C(=S)Nc2ccc([N+](=O)[O-])cc2)CC1 | 60* | -7 | -5 | 0 | -8 | 91 | 66*
CCOC(=O)CC1(NC(=O)c2cc(COc3c(F)cccc3F)on2)CCCCC1 | -1 | 16 | · | 0 | -5 | 101 | ·
O=C(CN1C(=O)NC2(CCCC2)C1=O)OCc1c(F)cccc1Cl | -2 | -6 | 122 | 0 | 11 | 96 | ·
O=C(COC(=O)CCS(=O)(=O)c1ccccc1)Nc1cc(S(=O)(=O)N2CCCCC2)ccc1Cl | 0 | -4 | 218 | 0 | -2 | 90 | ·
O=[N+]([O-])c1c(NCCO)cc(N2CCCCCC2)c2nonc12 | 1 | 0 | -15 | 0 | 5 | 102 | ·
FC(F)C(F)(F)Oc1cccc(Nc2nccn3c(-c4ccc5ccccc5c4)cnc23)c1 | 2 | 21 | · | 0 | -6 | · | ·
O=c1cc(-c2ccccc2Cl)oc2c(NS(=O)(=O)c3cc(Cl)cc(Cl)c3O)ccc(O)c12 | 70* | 68* | -17 | 0 | -27 | 83 | 6
COc1ccc(CN2CCC2(C)C(=O)Nc2cnc3ccccc3c2)c2ccccc12 (stereo not given) | -1 | 22 | · | 0 | 4 | · | ·
CC(=O)c1ccc(NC(=S)NCc2ccc(Cl)cc2Cl)cc1 | 95* | 21 | 7 | 1 | -22 | 108 | 94*
O=C(c1ccccc1)c1cnc(Nc2ccc(Cl)c(Cl)c2)s1 | 62* | -1 | -16 | 0 | -3 | 94 | 44*
Cc1ccc(NC(=O)C(=Cc2ccc(C(=O)O)cc2)C(=O)Nc2ccc(C)cc2C)c(C)c1 | 3 | 11 | 10 | 0 | -4 | 99 | ·
O=C(Nc1ccc(Cl)c(Cl)c1)c1cccc(S(=O)(=O)NCc2cccnc2)c1 | 104* | 30 | 9 | 3 | -25 | 101 | 84*
COc1ccc(-c2csc(NC(=O)CS(=O)(=O)c3ccccc3)n2)cc1 | -1 | 7 | 31 | 0 | 2 | 110 | ·
CC(=NNC(=S)N1CCN(c2ccccn2)CC1)c1nccs1 | -1 | -2 | · | -1 | 49 | · | ·
CCCN(C1CCS(=O)(=O)C1)S(=O)(=O)c1ccc2ccccc2c1 (stereo not given) | -2 | 8 | 7 | 0 | -2 | 99 | ·
COc1ccc(Oc2cn[nH]c2-c2ccc(O)cc2O)cc1 | 0 | -206 | 7 | 0 | 7 | 92 | ·
COc1ccc(NC(=O)Nc2nnc(-c3cccs3)s2)cc1 | 69* | -2 | -7 | 0 | -9 | 103 | 69*
C[C@@H]1CN([C@H](C)CO)C(=O)c2cc(C#Cc3ccccc3F)cnc2O[C@@H]1CN(C)S(=O)(=O)c1ccccc1F | -1 | -8 | · | 0 | -1 | · | ·
CCCCN(C=O)c1c(CC)nc2ccc(C(=O)NCc3cccs3)cn12 | 0 | -8 | · | 0 | 22 | · | ·
CCCCNC(=O)c1sc(=S)n2c1[nH]c(=O)c1ccccc12 | 96* | 34 | 9 | 1 | -34 | 115 | 80*
N#C/C(=N\Nc1ccc(S(=O)(=O)N2CCOCC2)cc1)C(N)=S | 5 | -2 | 15 | 0 | -1 | 93 | ·
C[C@H](O)[C@@H]1CN2CCc3c([nH]c4ccccc34)[C@@H]2C[C@@H]1N(C)C(=O)NC1CCCCC1 | -1 | -7 | · | 0 | -7 | · | ·
SMILES | MPTP inh | FAS-TE inh | Mot1-301 SUMO | aDG glyco up | Cardio protect | Yeast superoxide | MPTP counter
Cc1ccc(S(=O)(=O)N2CCN(c3ccnc4cc(Cl)ccc34)CC2)cc1C | 5 | 46 | -35 | 1 | -12 | 99 | ·
CC(C)NC(=O)c1cc(C2CCCCN2S(=O)(=O)c2ccccc2)on1 (stereo not given) | 0 | -2 | · | 0 | 2 | · | ·
CCOc1cc(NC(=O)c2ccco2)c(OCC)cc1NC(=O)c1cc(OC)c(OC)c(OC)c1 | 2 | -1 | 14 | 0 | 15 | 110 | ·
Cc1ccccc1N(CC(=O)NCc1ccc2c(c1)OCO2)C(=O)CCC(=O)Nc1ccccn1 | 2 | -4 | 172 | 0 | 17 | 97 | ·
Cn1nnc2cc(C(=O)Nc3ccccc3F)ccc21 | 0 | 2 | -2 | 0 | -4 | 92 | ·
COc1ccc(C(=O)C2CCCN(Cc3cccn3-c3ccc(Cl)cn3)C2)c(OC)c1 (stereo not given) | 76* | 13 | 301 | 1 | -28 | 107 | 99*
CCCCCCCCCc1nc2sc3c(c2c(=O)n1NC(=O)c1ccc([N+](=O)[O-])cc1)CC(C)(C)OC3 | 98* | 36 | 523 | 0 | -25 | 100 | 64*
O=C(c1ccc2c(=O)n(C3CCCC3)c(=S)[nH]c2c1)N1CCc2ccccc21 | 80* | 3 | -8 | 1 | -7 | 114 | 69*
Cc1noc(C)c1NC(=O)N(C)C[C@H]1Oc2c(NC(=O)Nc3ccc(C(F)(F)F)cc3)cccc2C(=O)N([C@H](C)CO)C[C@@H]1C | -1 | 23 | -6 | 0 | 1 | 107 | ·
Fc1cccc(NC(=S)NCc2ccc(Cl)cc2)c1 | 96* | 7 | 140 | 0 | -6 | 84 | 89*
CCOC(=O)N1CCN(C(=O)C(=O)Nc2sc3c(c2C(N)=O)CC(C)(C)OC3)CC1 | -2 | -4 | -12 | 4 | 3 | 101 | ·
O=[N+]([O-])/C(C=Nc1ccccc1O)=C\Nc1ccccc1O | 83* | 2 | · | 2 | -12 | · | 0
Cc1c(C(=O)N/N=C/c2ccccc2)[nH]c2ccc(Cl)cc12 | 87* | 0 | -22 | 0 | -28 | 99 | 89*
O=[N+]([O-])c1cccc(N/N=C/c2cc([N+](=O)[O-])ccc2O)c1 | 64* | 11 | 301* | 0 | -16 | 99 | 61*
O=S(=O)(c1ccc(NC(=S)NN=Cc2ccccc2O)cc1)N1CCCCC1 | 99* | 20 | · | 1 | 29 | · | 81*
CC1=Nc2cc([N+](=O)[O-])ccc2NC(C)(C)C1 | 3 | 7 | 21 | 0 | 9 | 95 | ·
Cc1cc(O)c2c(c1)C(=O)c1cc(O)cc(O)c1C2=O | 50* | 15 | 3 | 0 | -42 | 111 | 80*
O=C(c1cnn2c(C(F)F)cc(-c3ccccc3)nc12)N1CCOCC1 | -2 | -8 | 8 | 0 | 4 | 99 | ·
Cc1cc(Br)c(NC(=O)C(C)Sc2nnnn2C)c(Br)c1 (stereo not given) | 0 | -12 | -5 | 0 | 6 | 93 | ·

Screens from PubChem.
